Consider 50 compounds from PubChem BioAssay AID686979 (National Center for Advancing Translational Sciences (NCATS), 2013).

In all, about 420,000 compounds went through this assay and about 50,000 (12%) were called active. Roughly 26% stayed inconclusive and do not appear here. The entries come from a sample that favours actives as a whole. Unmarked numbers belong to inactive results. Calls follow the shape of the dose curve; as a rule, active = well fitted inhibition curve with a large enough effect; inconclusive = small, poorly fitted or top-dose-only effect; inactive = flat fitted curve, though single readings scatter.
% is scaled to controls: 0 for no effect and ±100 for the full control effect; potency is read from the fitted curve at half-maximal effect.

This test in a line: qHTS for Inhibitors of human tyrosyl-DNA phosphodiesterase 1 (TDP1): qHTS in cells in presence of CPT. Also: nearly all actives have a fitted effect of over 55% in size. Conditions: chicken DT40 Tdp1-/-;hTDP1 cells + 20 nM CPT, ATP luminescence, 48 h; series mostly up to 46.2 µM; activity change, negative = growth inhibition: at the top concentration. The method in brief:
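Chicken DT40 Tdp1-/- cells complemented with human TDP1, 400 cells/well, exposed to compounds plus 20 nM camptothecin for at least 48 h at 37 C; viability read as ATP content by CellTiter-Glo luminescence.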
On to `Cc1cccc(C(=O)Nc2ccc3c(c2)C(=O)N(CC(C)C)C3=O)c1`, for which the “activity change, negative = growth inhibition” value is -28.1%.
Same read-out and setting: the same measure for `CN1CCC(N(C)S(=O)(=O)c2ccc(NC(=O)c3cccc(C#N)c3)cc2)CC1`: -9.95%.
With `N#C/C(=C\c1cccc(F)c1)c1nc(-c2cc3c(ccc4ccccc43)oc2=O)cs1`, the “activity change, negative = growth inhibition” value was -15%.
Consider `O=C(COC(=O)/C=C/c1ccc(Br)o1)Nc1cccc(S(=O)(=O)N2CCOCC2)c1`, for which the “activity change, negative = growth inhibition” value was 2.67%.
In the case of `O=C(CCN1C(=O)c2ccccc2C1=O)NNC(=O)c1ccc(Cl)cc1Cl`, the “activity change, negative = growth inhibition” value is -13.6%.
Regarding `CCCn1nc(C(=O)OCc2nc(N)nc(Nc3ccccc3C)n2)c2ccccc2c1=O`, the “activity change, negative = growth inhibition” value was -16.3%.
Still for that read-out and setting: next, `COc1cccc(CNC(=O)CCCC(=O)Nc2cccc([N+](=O)[O-])c2)c1`: -19.6%.
Take `COc1cccc(NC(=O)C/C(C)=N/NC(=O)C2CCCCC2)c1`: the “activity change, negative = growth inhibition” value was -21.1%.
As to `Cc1ccc(/C=N/NC(=S)Nc2cccc(S(=O)(=O)N(C)C)c2)o1`, the Potency was 4.61 µM (active).
Consider `CCOC(=O)c1ccccc1NC(=O)c1sc2nc(-c3ccc(F)cc3)cn2c1C`, for which the “activity change, negative = growth inhibition” value was 20%.
Turning to `COc1cccc(-c2ccc(SCC(=O)N3CCN(c4ccccc4)CC3)nn2)c1`, the Potency was 16.4 µM (active).
Take `Cc1cccc(C)c1NC(=O)C(Cl)C(=O)c1ccccc1` (stereo not given): the Potency was 5.17 µM (active).
With `Cc1nnnn1/C(=C\c1ccccc1)C(=O)OCC(=O)N1CC2(C)CC1CC(C)(C)C2` (stereo not given), the Potency was 13 µM (active).
`O=C(COC(=O)c1ccc2c(c1)OCCO2)NCc1ccccc1Cl`: the “activity change, negative = growth inhibition” value is 11.6%.
As for `O=C(C1CCC1)N1CCN(S(=O)(=O)c2ccc([N+](=O)[O-])cc2)CC1`, the “activity change, negative = growth inhibition” value is -20.9%.
`COc1cccc(COC(=O)C2CCN(S(=O)(=O)c3cccs3)CC2)c1OC`: the “activity change, negative = growth inhibition” value is -0.942%.
Regarding `COc1cccc(-c2ccc3c(c2)N(Cc2ccccc2OC)C(=O)C(C)S3)c1` (stereo not given), the Potency is 25.9 µM (active).
As to `CCOc1ccc(N(Cc2ccccc2)C(=O)c2nc(SCC)ncc2Cl)cc1`, the Potency was 29.1 µM (active).
`COCCn1cnc2c1c(=O)n(CC(=O)NN)c(=O)n2Cc1ccccc1`: the “activity change, negative = growth inhibition” value is -19.6%.
Still for that read-out and setting: the same measure for `CC(=O)c1cc(C#N)c(N2CCCCC2)nc1C`: -24.1%; for `COc1ccc(-c2cc(-c3ccccc3)nc3c2COc2ccc(Cl)cc2-3)cc1`: -28.4%.
With `CCOc1ccc2c(=O)c(-c3ccc4c(c3)OCCCO4)c(C)oc2c1`, the Potency is 18.4 µM (active).
For the compound `CCOC(=O)C1=CCC2C(=O)N(Cc3ccccc3)C(=O)C12` (stereo not given), the “activity change, negative = growth inhibition” value was -14.7%.
For the compound `CC(C)Cc1oc(C(=O)O)cc1CN`, the “activity change, negative = growth inhibition” value is -6.65%.
As to `COc1ccc(NC(=O)CN(C)C(=O)CC2CCCCC2)cc1`, the “activity change, negative = growth inhibition” value was 1.32%.
Still for that read-out and setting: the same measure for `COc1ccccc1C1=CC(=O)CCC1`: -2.66%.
In the case of `O=C(Nc1ccccc1-c1ccccc1)c1ccccc1[N+](=O)[O-]`, the “activity change, negative = growth inhibition” value is -5.27%.
Same read-out and setting: the same measure for `COc1ccc(Cn2c(=S)[nH]c3cc(C(=O)NCCCN4CCOCC4)ccc3c2=O)cc1`: -15.5%.
On to `c1ccc2c(CCN3CCNC[C@H]3Cc3cccc4ccccc34)cccc2c1`, for which the Potency was 20.6 µM (active).
As for `Cc1ccc(SCC(=O)Nc2ccc3c(c2)OCCO3)cc1`, the “activity change, negative = growth inhibition” value was 0.128%.
The same measure, in the same setting: next, `O=C(c1ccccc1F)N1CCN(S(=O)(=O)c2ccc(Br)cc2)CC1`: -17.3%; `CCOC(=O)c1sc(NC(=O)CSc2n[nH]c(CC)n2)nc1C`: -18%.
On to `CC1CCC(CN2CCN=C2N(C)C)CC1` (stereo not given), for which the Potency was 8.2 µM (active).
With `CCNC(=S)N(CCN(CC)CC)Cc1cc2cc3c(cc2[nH]c1=O)OCO3`, the “activity change, negative = growth inhibition” value was -19.8%.
Regarding `CN=C(NC#N)NCCSCc1nc[nH]c1C`, the Potency entry was “inactive”.
With `C[C@@H]1CN([C@H](C)CO)C(=O)CCCn2nncc2CO[C@@H]1CN(C)C(=O)OCc1ccccc1`, the “activity change, negative = growth inhibition” value was -6.45%.
Turning to `CC(C)n1c(SCC(=O)Nc2ccccc2N2CCCCC2)nc2c1c(=O)n(C)c(=O)n2C`, the Potency is 29.1 µM (active).
Turning to `COCCc1nn2c(=O)cc(COC(=O)c3cc(OC)c(OC)c(OC)c3)nc2s1`, the “activity change, negative = growth inhibition” value is -7.66%.
The same measure, in the same setting: next, `COc1ccc(C(=S)Nc2ccccc2)cc1`: -2.36%; `CC(C)OCCCNc1nc2c(c(=O)n(Cc3ccccc3F)c(=O)n2C)n1C`: -9%.
As to `Cc1ccc(-c2csc(-c3cc(C)on3)n2)cc1`, the “activity change, negative = growth inhibition” value was 4.19%.
Take `Cc1ccn(CC(=O)N2N=C(C(F)F)CC2(O)C(F)F)n1` (stereo not given): the “activity change, negative = growth inhibition” value is -25.3%.
For `CCOc1cc(/C=C2/N=C(c3ccc(C(C)(C)C)cc3)OC2=O)cc(Cl)c1OS(C)(=O)=O`, the Potency is 18.4 µM (active).
`CC(=O)CSc1nc(CCc2ccccc2)c(C#N)c(=O)[nH]1`: the “activity change, negative = growth inhibition” value was -8.62%.
The same measure, in the same setting: next, `Nc1cc(N2CCCCCC2)c2nonc2c1[N+](=O)[O-]`: 3.78%.
Same read-out and setting: next, `O=C(COc1cccc2c1CCNC2=O)NC1CCCCC1`: -29.5%.
`O=C(Nc1cccc2cccnc12)c1cccc2c(Br)cccc12`: the “activity change, negative = growth inhibition” value was -12.4%.
Consider `COc1cccc(-n2c(=O)c3c(C)c(C(=O)N(C)C)sc3n(Cc3cccc(C)c3)c2=O)c1`, for which the “activity change, negative = growth inhibition” value was -18.9%.
Same read-out and setting: the same measure for `CC(C)CCC(=O)Nc1cc(S(=O)(=O)N2CCOCC2)ccc1N1CCCC1`: -0.988%.
`CCCS(=O)(=O)NCc1c(C)ncc2c1CCN(C(=O)c1ccc(F)c(F)c1)C2`: the activity change, negative = growth inhibition is -3.77% [at 9.04 µM].
